Screens deposited in PubChem by National Center for Advancing Translational Sciences (NCATS).
HT1080-NT tox: kills 2HG-producing HT-1080-NT fibrosarcoma cells | Potency, µM (titrated, usually from 46.1 µM), inactives show at the top dose activity, negative = less viability, actives largely listed as cytotoxic | AID 686970 | HT-1080-NT fibrosarcoma viability, CellTiter-Glo ATP luminescence, 48 h | 360,000 tested, 1.6% active;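 further: NT is the 2HG producing partner of a matched IDH1 knockdown line; 0% = DMSO-treated cells and -100% = media-only wells without cells; nearly all actives have a fitted effect of over 55% in size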
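A 48-hour cytotoxicity screen used HT-1080-NT cells plated 2 hours before compound delivery. ATP-based CellTiter-Glo luminescence measured viability, normalized to DMSO and no-cell controls.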
DT40 TDP1 CPT: growth inhibition of DT40 Tdp1-/-;hTDP1 cells with camptothecin (screen for TDP1 inhibitors); AID 686979; Potency, µM (top dose mostly 46.2 µM), for the others: top-dose activity change, negative = growth inhibition, actives largely listed as inhibitors; 420,000 tested, 12% active; chicken DT40 Tdp1-/-;hTDP1 cells + 20 nM CPT, ATP luminescence, 48 h; further: on the % scale 0 is the no-effect control and ±100 the full control effect; nearly all actives have a fitted effect of over 55% in size
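Chicken DT40 Tdp1-/- cells complemented with human TDP1, 400 cells/well, exposed to compounds plus 20 nM camptothecin for at least 48 h at 37 C; viability read as ATP content by CellTiter-Glo luminescence.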
TGFb inhibitor: TGF-b pathway inhibition. HepG2 CAGA-GFP TGF-b/SMAD3 reporter, GFP fluorescence, 18 h; TGF-beta stimulated, 500 pg/mL final. Potency, µM (highest dose often 46.1 µM), for the others: at the top dose activity, negative = inhibition, most hits filed as inhibitors. 410,000 tested, 1.2% active. AID 588855; further: on the % scale 0 is the no-effect control and ±100 the full control effect; nearly all actives have a fitted effect of over 65% in size
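HEPG2 CAGA-GFP reporter cells (1000/well, DMEM with 1% FBS) received compounds, then recombinant TGF-beta at 500 pg/mL final for 18 hours at 37 degrees C. Per-cell GFP summed per well was normalised to unstimulated and stimulated DMSO controls before curve fitting.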
HT1080 IDH1KD tx: toxicity to HT-1080 IDH1 knockdown cells (counter line). HT-1080 IDH1 knockdown viability, ATP luminescence, 48 h. Potency, µM (top dose mostly 46.1 µM), for the others: at the top dose activity, negative = toxicity, hits mostly cytotoxic. 360,000 tested, 2% active;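 further: 0% = DMSO wells and -100% = cell-free medium wells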
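Using the IDH1-knockdown HT-1080 line run in the same batch and compound series as the NT line, viability after 48 h at 37 °C was determined by CellTiter-Glo luminescence and expressed as % activity.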
HepG2 tox: counter-screen for TGF-b inhibitors: cytotoxicity in HepG2 cells. HepG2 CAGA-GFP viability, ATP luminescence, 18 h. Potency, µM (doses to about 46.1 µM), without a hit: at the highest dose activity change, negative = cytotoxicity, most hits filed as cytotoxic. 410,000 tested, 0.76% active. AID 588856
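CellTiter-Glo luminescence gave cytotoxicity after 18 hours at 37 degrees C. The cells were HepG2 CAGA-GFP in 1% FBS DMEM, stimulated with 500 pg/mL TGF-beta after compound addition. %Activity was normalised to no-cell wells (complete cell-killing) and DMSO (no toxicity), and curves were fitted and classified.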
DT40 TDP1 no CPT: qHTS for Inhibitors of human tyrosyl-DNA phosphodiesterase 1 (TDP1): qHTS in cells in absence of CPT; Potency, µM (series often up to 46.2 µM), without a hit: top-dose activity change, negative = growth inhibition, most hits filed as inhibitors; 420,000 tested, 15% active; AID 686978, 2013; DT40 Tdp1-/- hTDP1 cells, no CPT, ATP luminescence, 48 h; further: on the % scale 0 is the no-effect control and ±100 the full control effect; nearly all actives have a fitted effect of over 55% in size
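Growth of hTDP1-complemented DT40 Tdp1-knockout cells is measured by ATP luminescence after at least 48 hr compound exposure at 37 °C, with DMSO substituting for the 20 nM CPT used in the parallel screen.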
Starred values were filed as active, the others as inactive; u = inconclusive; x = no result given; [ ] = remark or other dose. Sampled rows, rich in hits. Any-hit rate of the full collection: about 17%. The call rests on the fitted dose curve; in most records, active means well fitted curve in the direction sought with a large enough effect; inconclusive means small, poorly fitted or top-dose-only effect, or another doubt; inactive means no such curve, though single readings can be large; an effect the other way counts as inactive or inconclusive. Potency means the concentration at half of the fitted maximal effect.

SMILES | HT1080-NT tox | DT40 TDP1 CPT | TGFb inhibitor | HT1080 IDH1KD tx | HepG2 tox | DT40 TDP1 no CPT
Cc1cc(C)c(C#N)c(OCC2CCCO2)n1 (stereo not drawn) | 19% | -16% | 0% | 14% | 10% | 9%
C/C=C(/C)C(=O)O[C@@H]1c2c(ccc3ccc(=O)oc23)O[C@@H]1C(C)(C)OC(=O)/C(C)=C\C | u | u | u | u | -6% | 16µM*
COCCCNC(=O)C[C@@H]1C[C@@]2(C(=O)OC)CC(C)(C)CC=C2N(Cc2ccc3c(c2)OCO3)C1=O | -1% | 13% | x | -2% | x | u
CCCn1c(=O)c(C(=O)Nc2cccc(C)c2)c(O)c2ccccc21 | 11% | u | 1% | 11% | -2% | u
CCS(=O)(=O)N1Cc2ccccc2CC1C(=O)Nc1ccc(F)cc1 (stereo not drawn) | 29% | -3% | -13% | -2% | 3% | -3%
CNc1ccccc(-c2ccc3ccccc3n2)c1=O | -7% | u | -3% | -6% | -16% | 23µM*
COC(=O)c1ccc(OCCN2CCCCCC2)cc1 | 18% | 23% | 20% | 20% | 0% | 0%
COc1cccc(CNC(=O)c2cc(S(=O)(=O)N3CCOCC3)cn2C)c1 | 0% | 21µM* | -3% | -4% | -6% | 1%
COC(=O)[C@]12CCCCC=C1N(Cc1cccc3ccccc13)C(=O)[C@H](CC(=O)NCCc1ccccc1OC)C2 | u | u | x | -30% | x | u
CC1(C)CC(=O)C=C(NC2CCCC(O)C2)C1 (stereo not drawn) | 11% | -3% | -8% | 6% | -14% | -2%
COc1ccc(C(=O)CSc2nc(-c3ccccn3)nc(C)c2Cl)cc1 | u | u | -18% | u | -11% | u
COc1ccc(CCNC(=O)c2nc(-c3ccc(Cl)cc3)n3c2CCCCC3)c(OC)c1 | x | 10µM* | 8.9µM* | x | -25% | 9.2µM*
Cc1cc(C(=O)Nn2c(-c3ccc(Br)cc3)nc3ccccc3c2=O)ccc1[N+](=O)[O-] | 33µM* | 29µM* | 13µM* | u | -31% | u
CCC(=O)N1c2ccc(S(=O)(=O)N3CCCCCC3)cc2CC1C (stereo not drawn) | x | u | 0% | x | -7% | u
CCOC(=O)C1=CN(C(=O)OC(C)(C)C)C(CN2C(=O)COCC2=O)C1 (stereo not drawn) | x | x | -3% | x | -12% | x
COc1cc(CCNc2ccc3nnc(-c4ccccc4)n3n2)cc(OC)c1OC | -4% | 16µM* | 1% | -14% | -9% | 10µM*
COC(=O)[C@@]12C[C@@H](CC(=O)N3CCCC3)C(=O)N(Cc3ccccc3)C1=CCC(C)(C)C2 | 5% | 23µM* | x | -18% | x | u
COc1ccc(OCCSc2nnc(-c3ccc(OC)cc3)n2N)cc1 | -24% | -4% | u | -27% | -1% | -10%
CC(C)(C)c1ccc(C(=O)N2CCNCC2)cc1 | -3% | -23% | -7% | -4% | -23% | -22%
Cc1nc(CN2CCN(C(=O)c3ccc(C(C)(C)C)cc3)CC2)cs1 | -5% | u | -2% | -4% | -17% | 10µM*
CCCN1Cc2cccc(C(=O)Nc3ccc(OC)cc3OC)c2C1=O | x | u | 21% | x | -52% | 23µM*
CCc1c(C)nc2cc(-c3ccc(Cl)cc3)[nH]n2c1=O | -13% | 3.7µM* | 1% | -4% | -71% | 2.3µM*
Cc1cc(C)nc(OC(C(=O)O)C(OCC(C)C)(c2ccccc2)c2ccccc2)n1 (stereo not drawn) | -25% | u | -1% | -16% | -1% | u
O=C(O)c1ccc(N/N=C/c2ccc(-c3ccccc3Cl)o2)cc1 | u | 2% | -2% | 23µM* | 19% | -7%
NNC(=O)c1cccn(Cc2cccc(C(F)(F)F)c2)c1=O | -5% | 15µM* | 0% | -15% | -11% | u
SMILES | HT1080-NT tox | DT40 TDP1 CPT | TGFb inhibitor | HT1080 IDH1KD tx | HepG2 tox | DT40 TDP1 no CPT
CCOc1ccc(N(C(=O)/C=C/C(=O)Nc2cc(C)on2)C(C(=O)NC2CCCC2)c2ccccc2C)cc1 (stereo not drawn) | 7% | 16µM* | 19% | 5% | -5% | 16µM*
CCOc1ccc(NC(=O)CN(C)C(=O)c2c(C)nn(-c3ccccc3)c2Cl)cc1OCC | 0% | 5% | -13% | 5% | -17% | -13%
Cc1cccc(C)c1OCc1nnc(SCC(=O)Nc2nccs2)n1-c1ccccc1 | u | u | -13% | u | -23% | 5.8µM*
OCC1(Cc2ccc(Cl)cc2)CCN(CC2CC=CCC2)CC1 (stereo not drawn) | -14% | 29µM* | -22% | u | -39% | u
CCCOC(=O)C[N+](C)(C)CCOC1CC2CCC1(C)C2(C)C (stereo not drawn) | -1% | 8.2µM* | -1% | -5% | -21% | 4.6µM*
Cc1ccc(NC(=O)c2c(O)c3ccccc3n(C)c2=O)nc1 | 1% | u | -2% | 0% | -22% | 21µM*
COc1ccc(CCN2C(=O)c3cccc4cccc(c34)C2=O)cc1OC | 12% | -22% | -14% | 2% | -6% | u
CC(=O)Nc1cc(-c2ccccc2)nn1Cc1ccc(Cl)cc1 | -3% | -18% | 0% | -2% | -21% | 1%
CCOc1ccc(-c2nonc2NC(=O)c2oc3cc(C)ccc3c2C)cc1 | x | 23µM* | -7% | x | -26% | u
